Measurements from the supplement of paper PMC6555819.

Columns and labels:
Assay in all cases: PBM binding z-score (relative to random genomic background probes); higher = stronger binding; sequences stand for … in GC…GCGATTGACAGCGTAGAATGAAGG
[1] = system: RARb homodimer (NR concentration 270 nM)
Method in brief: (§1)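 Antibodies against each partner of ligand-free nuclear receptor dimers (one per run) detected binding on custom Agilent 4×180K protein-binding microarrays after 1 h incubation. The double-stranded probes had 34-nt variable regions carrying direct-repeat seeds, single-nucleotide variants, half-site ablations and random human genomic background sequences. Binding z-scores, from regression-normalized fluorescence, use the random background probes as reference.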

[2] = system: RARg:RXRa (NR concentration 270 nM, RXRa partner concentration 90 nM)
Method in brief: as §1

[3] = system: RARg homodimer (NR concentration 270 nM)
Method in brief: as §1

[4] = system: RXRa DBDmut IVT, anti-RXR (DBD mutation: RXRa K156A/R161A, NR concentration 90 nM)
Method in brief: as §1

[5] = system: RXRa homodimer (NR concentration 180 nM)
Method in brief: as §1

[6] = system: THRa:RXRa (NR concentration 90 nM, RXRa partner concentration 90 nM)
Method in brief: as §1

[7] = system: THRa homodimer (NR concentration 90 nM)
Method in brief: as §1

[8] = system: VDR:RXRa (NR concentration 270 nM, RXRa partner concentration 90 nM)
Method in brief: as §1

[9] = system: VDR homodimer (NR concentration 270 nM)
Method in brief: as §1

Sequence | PBM binding z-score [1] | PBM binding z-score [2] | PBM binding z-score [3] | PBM binding z-score [4] | PBM binding z-score [5] | PBM binding z-score [6] | PBM binding z-score [7] | PBM binding z-score [8] | PBM binding z-score [9]
CCGACTGGGGCAAAGGTAACCATACTCAGTACGA | 0.873 | 1.28 | 0.824 | -0.208 | 1.19 | 0.563 | -0.249 | 0.122 | -0.353
TGAATGAGGTTATAAGAACAGGGAACGTTGCAAA | -0.0181 | 1.21 | 1 | 0.468 | 1.89 | 1.62 | 0.00377 | 0.915 | 0.365
AGAACGAGGGCAAGGAGTTGATAGCACGGGTGGC | 0.992 | 1.21 | 1.49 | 1.12 | 0.867 | 0.885 | -0.277 | 3.32 | 1.93
CGTCCAAGGTCAGCAGGTCAGTGGAAGCGACGTG | 5.03 | 6.2 | 6.72 | 2.48 | 4.81 | 3.96 | 2.37 | 3.82 | 1.6
GTACGAAGGTGAATAGGTCGTTGATGAGTAGGCG | 1.82 | 2.78 | 1.4 | -0.12 | 1.81 | 0.742 | -0.401 | 0.73 | 0.0149
TCTTGTAGACCAGCAGGTTAAGAAAGCTGGCCAA | 0.0516 | -0.0399 | -0.6 | 0.357 | 0.393 | 0.00833 | -0.609 | 0.209 | -0.234
AATGCAGGGTCATCGTAGGCCAGAGTACGCACAG | 3.56 | 5.5 | 4.83 | 3.37 | 6.16 | 4.6 | 0.92 | 5.1 | 3.45
TCTTGTATATCAGCAGGTTAAGAAAGCTGGCCAA | 0.756 | 0.511 | 0.266 | 1.05 | 0.75 | 0.759 | 0.0914 | 0.851 | 0.143
ATCTGTAGGTAAGACTCAGTTCAGTGAAGAACGC | 0.419 | 0.15 | -0.0533 | 0.0968 | 0.114 | 0.687 | 0.0437 | 0.82 | 0.939
GCGACTGGGGCATCAGCCGGTTACCATAACTTAA | 0.131 | 0.11 | 0.063 | -0.636 | -0.543 | -0.0849 | -0.579 | -0.669 | -0.974
TGGATGAGGTTATAAGATCAGGGAACGTTGCAAA | 0.465 | 1.53 | 1.24 | 0.341 | 1.97 | 1.91 | 0.397 | 1.04 | 0.65
TCTTGTAGTTCAGCAGGTTAAGAAAGCTGGCCAA | 1.53 | 1.8 | 1.25 | 1.53 | 1.12 | 0.683 | 0.0556 | 1.78 | 0.942
TCATATAGGTAAACATGTGAAAGTCCGTAAGTTA | 0.34 | 0.489 | 0.354 | 1.66 | 1.06 | 0.435 | 0.267 | 1.1 | 0.405
ACAGACAGGGGATGAAGGTAACTCAGGCTATCAT | 0.714 | 0.0982 | 0.418 | 0.422 | 0.188 | 0.765 | 0.491 | 0.0836 | -0.173
TCGAGTAGGTTAGTCGGGGCATTCATCCAACATA | 0.534 | -0.0149 | 0.214 | 0.518 | 0.053 | 1.19 | 0.047 | 2.37 | 0.435
ATCTCCAGGTAAAAGTTCAGTGAATCCCGAGGAT | 2.54 | 2.14 | 2.33 | 0.595 | 1.94 | 1.57 | 0.432 | 1.43 | 1.84
GCTAGCAGGCCTTTTGGGTCACTCAATGACGGGC | 1.39 | 0.621 | 0.516 | -0.579 | 0.552 | 2.11 | 0.611 | -0.0926 | -0.536
CCGACTGGGTCAGAAAGGTTACCATACCATCCGG | 3.1 | 3.34 | 3.44 | -0.333 | 3.12 | 2.09 | 0.207 | 4.2 | 1.14

Sequence | PBM binding z-score [1] | PBM binding z-score [2] | PBM binding z-score [3] | PBM binding z-score [4] | PBM binding z-score [5] | PBM binding z-score [6] | PBM binding z-score [7] | PBM binding z-score [8] | PBM binding z-score [9]
GCTGCTAGGTCAGGTTTGTCAGCTAACGGGTACG | 2.21 | 2.03 | 2.94 | 0.952 | 0.681 | 1.48 | 0.489 | 0.236 | 0.755
CCTAGTTGGTTAGGAGGTCACACACCGGATATGA | 3.78 | 4.04 | 3.53 | 0.861 | 3.97 | 3.42 | 2.5 | 3.56 | 3.06
TGAATGAGGTTAAAGACCAGGGAACGTGGCGTCG | 0.539 | 1.91 | 0.92 | 0.895 | 2.95 | 2.14 | 0.297 | 1.09 | 0.179
TCTAGTTGGTCATAGGTCACACACTCGAAATGCG | 3.67 | 4.2 | 3.58 | 1.63 | 4.58 | 2.68 | 1.47 | 3.19 | 1.63
GATACAGGGTCAGCTAGAGGCCAGAGCATGGAAA | 3.06 | 6.77 | 4.51 | 1.31 | 4.26 | 3.01 | 0.132 | 3.04 | 0.805
ACTAGCAGGCCAAGTTTAGGTCACTCAAACAAAG | 2.6 | 3 | 2.44 | 0.0394 | 0.727 | 3.43 | 2.59 | 0.781 | 0.966
ACTCGGAGGACAAAGGTCAGAGCTACGCCAGTGA | 4.27 | 5.92 | 5.23 | 1.08 | 5.45 | 3.35 | 0.581 | 3.36 | 1.03
TAGCCTAGGTCATATCGGGCCAGTATACGCTATA | 2.44 | 3.33 | 3.95 | 1.17 | 2.49 | 4.54 | 0.783 | 2.28 | 0.939
AGTCAAAGTTCAGAACGAGGTAACGTAAAGCACG | 2.66 | 4.62 | 4.15 | 3.09 | 2.76 | 3.63 | 0.7 | 2.86 | 1.94
GCTGCTAGGTCAGGTTGGTCAGCTATCGGGTACG | 2.73 | 2.44 | 3.56 | 0.759 | 0.93 | 1.84 | 0.785 | 0.576 | 0.204
AGAATGAGGTTATACGTAGATCGGGGAAGAAAGT | 0.901 | 1.6 | 0.926 | 2.14 | 2.27 | 2.12 | 0.732 | 1.43 | 0.909
AGAATGAGGTTACCCAAGATCAGGGAAACGCTTG | 0.82 | 1.93 | 1.6 | 1.06 | 2.36 | 3.28 | 0.843 | 1.55 | 0.242
TCTCGGAGGACACGAAAGATCAGAGCTCGACATC | 0.303 | 0.634 | 1.18 | 0.716 | 0.321 | 1.2 | 0.159 | 0.0612 | -0.53
TCTTGTAGATGAAGCAGGTTAAGAAAGCCTGAGT | -0.21 | -0.0639 | -0.213 | 0.667 | 0.257 | -0.0515 | -0.455 | 0.456 | -0.176
CCTAGCAGGCCAATCTGGGTCAATCAAGGCTTGA | 1.85 | 0.779 | 1.13 | 0.108 | 0.518 | 3.67 | -0.0726 | 0.445 | -0.0739
CTGACTGGGGCAAGGTTACCATAACGCACAGCCA | 1.54 | 1.43 | 1.43 | 0.0299 | 1.28 | 1.52 | 0.417 | 0.261 | 0.129
GCGACTGGGGCAAAGCAGGTTACTATAAGGTTGG | 0.948 | 0.427 | 0.689 | 0.143 | 0.276 | 2.81 | 0.101 | 0.0986 | -0.0549
CGAACTAGGTCATTGACAGGCCAGTGAATAGTAA | 2.44 | 4.45 | 4.53 | 1.99 | 3.06 | 2.53 | 0.248 | 1.88 | 0.674
